Here are results for 10 compounds from PubChem BioAssay (EPA / NIEHS).

The nature of experiment [1]: ATG_NFI_CIS: Attagene CIS-FACTORIAL HepG2 Assay for human Nuclear Factor I (NFI) (AID 2282989). The note with it: HepG2 cis-regulatory reporter, NFI response element transcription; actives raise or lower the signal. The procedure, abridged:
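Multiplexed cis-reporter system in human HepG2 cells reports native TF activity as reporter mRNA induction 24 h post-dose. Fragments labelled with 6-FAM, HpaI-digested and resolved by capillary electrophoresis; activity fitted both directions versus DMSO.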

In experiment [2] the target is Myc proto-oncogene protein (Homo sapiens) (UniProt P01106). The experiment is described as follows: ATG_Myc_CIS: Attagene CIS-FACTORIAL HepG2 Assay for human Myelocytomatosis (Myc) Proto-Oncogene Transcription Factor (AID 2282990). The settings on record: HepG2, Attagene cis-reporter transcription factor activity; actives raise or lower the signal. The procedure, abridged: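 Fluorescence intensity of reporter-specific cDNA fragments, separated by capillary electrophoresis, gives the signal. Transfected HepG2 cells carrying cis-promoter reporter constructs are incubated with compound for 24 h; DMSO serves as baseline.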

Experiment [3] in a line: ATG_NF_kB_CIS: Attagene CIS-FACTORIAL HepG2 Assay for human Nuclear Factor Kappa B (NF-kB) (AID 2282991). The note with it: HepG2 Attagene cis-factorial NF-kB reporter mRNA; actives raise or lower the signal. The procedure, abridged: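 HepG2 cells transiently transfected with multiplexed cis-element reporter units measuring endogenous transcription factor activity; reporter mRNA read 24 h after dosing by RT-PCR, fluorescent labelling, HpaI digestion and capillary electrophoresis. Bidirectional fit against DMSO baseline.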

Experiment [4] in a line: ATG_NRF2_ARE_CIS: Attagene CIS-FACTORIAL HepG2 Assay for human Nuclear Factor Erythroid 2 Related Factor 2 (NFR2) response to Antioxidant Response Elements (ARE) (AID 2282992). The note with it: HepG2 Attagene ARE/NRF2 reporter, transcription factor activity; actives raise or lower the signal. The procedure, abridged: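 Endogenous transcription factor activity read out as reporter transcript levels (RT-PCR plus capillary electrophoresis, fluorescence) in transiently transfected HepG2 cells. Measured at 24 h after dosing; gain or loss of signal fitted versus DMSO.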

Experiment [5] in a line: ATG_Oct_MLP_CIS: Attagene CIS-FACTORIAL HepG2 Assay for human Octamer-Binding Transcription Factor (Oct) (AID 2282993). The settings on record: HepG2 Attagene cis-factorial Oct reporter, mRNA; actives raise or lower the signal. The procedure, abridged:
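After 24 h compound exposure, transfected HepG2 cells were lysed for total RNA; reporter-specific cDNA was PCR-amplified, fluorescently labelled and sized by capillary electrophoresis. Bidirectional curve fitting used DMSO as baseline.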

Experiment [6] can be described thus: BSK_3C_TissueFactor: BioMAP Diversity Plus: 3C Assay for Tissue Factor Biomarker Activity (AID 2282997). The settings on record: BioMAP 3C HUVEC, tissue factor biomarker readout; actives raise or lower the signal. The procedure, abridged: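 Readout: Tissue Factor ELISA. Cells: human primary umbilical vein endothelium. Time: 24 h after dosing. Analysis: bidirectional fit, DMSO baseline.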

Experiment [7] in a line: BSK_3C_uPAR: BioMAP Diversity Plus: 3C Assay for Urokinase-type plasminogen activator receptor (uPAR) Biomarker Activity (AID 2282998). The note with it: BioMAP 3C HUVEC, uPAR biomarker ELISA; actives raise or lower the signal. The procedure, abridged: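 Values derive from bidirectional curve fitting relative to DMSO, which served as baseline of activity. uPAR was measured by ELISA in human umbilical vein endothelial primary cultures 24 h after compound addition.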
(ELISA stands for enzyme-linked immunosorbent assay.)

The nature of experiment [8]: BSK_3C_VCAM1: BioMAP Diversity Plus: 3C Assay for Vascular cell adhesion molecule 1 (VCAM1) Biomarker Activity (AID 2282999). The note with it: BioMAP 3C HUVEC, VCAM1 ELISA, cytokine-stimulated; actives raise or lower the signal. The procedure, abridged:
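HUVEC primary cells, 24 h compound exposure; VCAM-1 by ELISA; gain/loss of signal fitted bidirectionally vs DMSO baseline.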

Experiment [9] can be described thus: BSK_4H_Eotaxin3: BioMAP Diversity Plus: 4H Assay for Eotaxin 3 Biomarker Activity (AID 2283000).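 Also: CCL26 protein level quantified by ELISA in parallel with SRB cytotoxicity check.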 The note with it: primary human endothelial cells (HUVEC); actives raise or lower the signal. The procedure, abridged:
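HUVEC, 24 h post-dose, ELISA for Eotaxin-3/CCL26. Gain or loss of signal fitted bidirectionally vs DMSO baseline.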

For experiment [10], the target named is human Peroxisome Proliferator-activated Receptor delta (PPARd), PPARD (gene 5467) (UniProt Q03181). The experiment is described as follows: ATG_PPARd_TRANS: Attagene TRANS-FACTORIAL HepG2 Assay for human Peroxisome Proliferator-activated Receptor delta (PPARd) (AID 2283002; active = hit-call score of the fitted dose curve at least 0.9, where 1 is the maximum). Put shortly: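 Fluorescence from capillary electrophoresis of labelled RT-PCR reporter fragments gives the signal; DMSO sets baseline. Cells: HepG2 transiently carrying GAL4-UAS reporter units plus chimeric nuclear receptor-Gal4 proteins, exposed to chemicals for 24 h.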

Read-out in experiment [11]: Intercellular Adhesion Molecule 1 (ICAM1), ICAM1 (gene 3383)
Nature of the experiment: BSK_3C_ICAM1: BioMAP Diversity Plus: 3C Assay for Intercellular Adhesion Molecule 1 (ICAM1) Biomarker Activity (AID 2283003). The note with it: primary human endothelial cells (HUVEC); actives raise or lower the signal. Put shortly: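 ELISA readout of ICAM1 in human umbilical vein endothelial cells in the 3C system, taken 24 h post-dose. Gain or loss of signal versus DMSO was fitted in both directions, with SRB total-protein staining run in parallel.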

Experiment [12] is described as follows: BSK_3C_Proliferation: Cell Proliferation Assessment in the BioMAP Diversity Plus: 3C Assay (AID 2283006). The settings on record: primary human endothelial cells (HUVEC). The procedure, abridged: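 Proliferation as total protein: sulforhodamine B (0.1%) stain of TCA-fixed subconfluent human umbilical vein endothelial cells, absorbance 560 nm, 48 h after dosing. Activity fitted in both directions against DMSO baseline.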

Experiment [13] has as its target human Peroxisome Proliferator-activated Receptor alpha (PPARa), PPARA (gene 5465) (UniProt Q07869). The experiment is described as follows: ATG_PPARa_TRANS: Attagene TRANS-FACTORIAL HepG2 Assay for human Peroxisome Proliferator-activated Receptor alpha (PPARa) (AID 2283001; active = hit-call score of the fitted dose curve at least 0.9, where 1 is the maximum). The procedure, abridged: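 HepG2, transient MRTU transfection, 24 h treatment. RT-PCR → FAM labelling → capillary electrophoresis. Fit vs DMSO, positive direction.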

In experiment [14] the target is Peroxisome proliferator-activated receptor gamma (Homo sapiens) (UniProt P37231). The experiment is described as follows: ATG_PPARg_TRANS: Attagene TRANS-FACTORIAL HepG2 Assay for human Peroxisome Proliferator-activated Receptor-gamma (PPARg) (AID 2283007; active = hit-call score of the fitted dose curve at least 0.9, where 1 is the maximum). The procedure, abridged: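 HepG2 cells transiently transfected with multiplexed GAL4-UAS reporter units and exogenous chimeric NR-Gal4 proteins; reporter mRNA quantified after 24 h compound exposure by RT-PCR, fluorescent labelling, HpaI digestion and capillary electrophoresis; gain-of-signal fitted versus DMSO baseline.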

For experiment [15], the target named is Nuclear receptor subfamily 1 group I member 2 (Homo sapiens) (UniProt O75469). The experiment is described as follows: ATG_PXR_TRANS: Attagene TRANS-FACTORIAL HepG2 Assay for human Pregnane X Receptor (PXR) (AID 2283008; active = hit-call score of the fitted dose curve at least 0.9, where 1 is the maximum). Put shortly: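 Transactivation by exogenous PXR–GAL4 fusion measured as reporter transcript induction after 24 h compound treatment of transfected human HepG2 cells. Read-out via RT-PCR and capillary electrophoresis of labelled fragments, fitted upward relative to DMSO.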

In experiment [16] the target is human RAR-related Orphan Receptor beta (RORb), RORB (gene 6096) (UniProt Q92753). The experiment is described as follows: ATG_RORb_TRANS: Attagene TRANS-FACTORIAL HepG2 Assay for human RAR-related Orphan Receptor beta (RORb) (AID 2283010; active = hit-call score of the fitted dose curve at least 0.9, where 1 is the maximum). Put shortly: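 Read-out is reporter mRNA induction, quantified by RT-PCR with fluorescent capillary electrophoresis, 24 h post-dose in transiently transfected HepG2 expressing exogenous NR-Gal4 chimera. Activity fitted upward versus DMSO.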

The target of experiment [17] is Retinoic acid receptor alpha (Homo sapiens) (UniProt P10276). The experiment is described as follows: ATG_RARa_TRANS: Attagene TRANS-FACTORIAL HepG2 Assay for human Retinoic Acid Receptor alpha (RARa) (AID 2283005; active = hit-call score of the fitted dose curve at least 0.9, where 1 is the maximum). The procedure, abridged: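 HepG2 transiently transfected with multiplex GAL4-UAS reporter units including a human RARa–GAL4 chimera; 24 h compound exposure. Reporter mRNA quantified by RT-PCR, 6-FAM labeling and capillary electrophoresis; gain of signal versus DMSO.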

Experiment [18] concerns the target human Retinoic Acid Receptor gamma (RARg), RARG (gene 5916) (UniProt P13631). Nature of the experiment: ATG_RARg_TRANS: Attagene TRANS-FACTORIAL HepG2 Assay for human Retinoic Acid Receptor gamma (RARg) (AID 2283009; active = hit-call score of the fitted dose curve at least 0.9, where 1 is the maximum). Put shortly: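 Transactivation of exogenous RARg-Gal4 fusion measured as reporter transcript induction after 24 h in transfected HepG2 cells. RNA reverse-transcribed, amplified, fluorescently labeled and resolved by capillary electrophoresis; increase relative to DMSO.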

For experiment [19], the target named is Cellular tumor antigen p53 (Homo sapiens) (UniProt P04637). Nature of the experiment: ATG_p53_CIS: Attagene CIS-FACTORIAL HepG2 Assay for human p53 Transcription Factor (AID 2282994). The settings on record: HepG2 p53 cis-element reporter, Attagene mRNA; actives raise or lower the signal. Put shortly: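 Endogenous p53 activity read in transiently transfected HepG2 from a cis-element-driven reporter transcript after 24 h exposure. RNA reverse-transcribed, PCR-amplified, fluorescently labelled and sized by capillary electrophoresis; gain or loss fitted against DMSO baseline.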

Where “and” joins values, the source holds several entries; their conditions need not be identical. Equal values may be shown once. Records with an inconclusive call do not appear. Calls of active or inactive are those of the source. The calls were made as follows, unless noted: active = hit-call score of the fitted dose curve at least 0.9, where 1 is the maximum; inactive = score below 0.9.

Sequence of human Peroxisome Proliferator-activated Receptor alpha (PPARa), PPARA (gene 5465) (Q07869 whole entry, looked up): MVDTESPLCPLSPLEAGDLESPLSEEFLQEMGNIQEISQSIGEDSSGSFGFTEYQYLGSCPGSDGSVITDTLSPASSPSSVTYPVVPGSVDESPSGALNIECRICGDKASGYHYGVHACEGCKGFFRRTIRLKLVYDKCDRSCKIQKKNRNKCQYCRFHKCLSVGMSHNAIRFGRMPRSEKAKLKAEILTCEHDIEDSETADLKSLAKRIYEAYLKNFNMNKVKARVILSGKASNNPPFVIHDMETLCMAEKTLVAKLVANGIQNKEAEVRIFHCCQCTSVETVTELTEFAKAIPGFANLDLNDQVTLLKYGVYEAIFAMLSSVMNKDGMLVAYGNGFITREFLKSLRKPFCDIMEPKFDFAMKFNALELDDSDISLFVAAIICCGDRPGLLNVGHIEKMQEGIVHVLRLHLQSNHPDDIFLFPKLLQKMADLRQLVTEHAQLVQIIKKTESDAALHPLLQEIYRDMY
Sequence of Myc proto-oncogene protein (Homo sapiens) (P01106 whole entry, looked up, the tested form may be a part): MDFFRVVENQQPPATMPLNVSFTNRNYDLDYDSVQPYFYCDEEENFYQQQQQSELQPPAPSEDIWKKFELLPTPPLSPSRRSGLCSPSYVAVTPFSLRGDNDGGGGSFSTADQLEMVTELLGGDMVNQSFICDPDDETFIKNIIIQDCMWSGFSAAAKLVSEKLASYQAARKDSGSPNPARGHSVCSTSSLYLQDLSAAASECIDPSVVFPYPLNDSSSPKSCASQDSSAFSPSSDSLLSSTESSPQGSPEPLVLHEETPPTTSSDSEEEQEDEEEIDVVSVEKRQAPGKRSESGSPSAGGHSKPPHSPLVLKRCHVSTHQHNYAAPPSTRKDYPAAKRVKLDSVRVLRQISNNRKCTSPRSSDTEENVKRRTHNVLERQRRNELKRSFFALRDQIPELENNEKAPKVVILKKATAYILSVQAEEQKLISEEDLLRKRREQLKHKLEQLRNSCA
Sequence of Peroxisome proliferator-activated receptor gamma (Homo sapiens) (P37231 whole entry, looked up, the tested form may be a part): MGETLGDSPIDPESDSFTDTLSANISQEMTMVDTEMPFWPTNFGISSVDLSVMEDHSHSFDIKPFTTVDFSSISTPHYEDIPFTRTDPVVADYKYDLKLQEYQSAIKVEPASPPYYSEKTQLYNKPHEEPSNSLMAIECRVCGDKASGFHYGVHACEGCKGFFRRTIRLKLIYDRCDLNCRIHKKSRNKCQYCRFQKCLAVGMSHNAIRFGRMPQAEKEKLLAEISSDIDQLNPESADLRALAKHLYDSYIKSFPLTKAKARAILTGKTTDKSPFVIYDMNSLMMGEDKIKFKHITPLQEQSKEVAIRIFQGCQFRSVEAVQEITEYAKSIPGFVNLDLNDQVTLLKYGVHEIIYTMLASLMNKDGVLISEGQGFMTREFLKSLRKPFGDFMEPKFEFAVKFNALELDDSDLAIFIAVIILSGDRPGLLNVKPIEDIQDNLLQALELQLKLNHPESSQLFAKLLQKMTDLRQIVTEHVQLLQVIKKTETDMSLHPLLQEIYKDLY
Sequence of human Peroxisome Proliferator-activated Receptor delta (PPARd), PPARD (gene 5467) (Q03181 whole entry, looked up, the tested form may be a part): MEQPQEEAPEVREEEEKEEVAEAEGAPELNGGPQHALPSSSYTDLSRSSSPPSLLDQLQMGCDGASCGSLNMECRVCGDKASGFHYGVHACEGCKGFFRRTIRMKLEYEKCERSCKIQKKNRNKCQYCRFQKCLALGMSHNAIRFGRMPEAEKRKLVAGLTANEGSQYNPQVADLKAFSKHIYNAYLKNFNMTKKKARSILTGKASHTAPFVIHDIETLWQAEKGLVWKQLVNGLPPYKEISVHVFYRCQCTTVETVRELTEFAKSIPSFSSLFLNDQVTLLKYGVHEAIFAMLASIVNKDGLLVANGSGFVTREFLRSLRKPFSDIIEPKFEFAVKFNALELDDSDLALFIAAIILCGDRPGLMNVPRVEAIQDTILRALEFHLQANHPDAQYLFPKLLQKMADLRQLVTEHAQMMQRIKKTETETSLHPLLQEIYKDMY
Sequence of Cellular tumor antigen p53 (Homo sapiens) (P04637 whole entry, looked up): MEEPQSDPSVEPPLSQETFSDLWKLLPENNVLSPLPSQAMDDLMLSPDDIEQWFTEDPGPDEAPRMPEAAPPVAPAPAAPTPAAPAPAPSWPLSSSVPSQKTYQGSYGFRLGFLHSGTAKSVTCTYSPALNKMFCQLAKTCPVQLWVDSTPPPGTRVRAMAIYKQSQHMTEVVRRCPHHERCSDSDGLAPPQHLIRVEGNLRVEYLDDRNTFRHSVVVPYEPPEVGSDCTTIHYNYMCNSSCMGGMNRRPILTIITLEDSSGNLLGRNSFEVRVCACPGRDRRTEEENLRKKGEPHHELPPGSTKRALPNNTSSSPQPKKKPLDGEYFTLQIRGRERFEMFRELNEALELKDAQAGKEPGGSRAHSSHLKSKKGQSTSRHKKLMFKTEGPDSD
Sequence of Nuclear receptor subfamily 1 group I member 2 (Homo sapiens) (O75469 whole entry, looked up, the tested form may be a part): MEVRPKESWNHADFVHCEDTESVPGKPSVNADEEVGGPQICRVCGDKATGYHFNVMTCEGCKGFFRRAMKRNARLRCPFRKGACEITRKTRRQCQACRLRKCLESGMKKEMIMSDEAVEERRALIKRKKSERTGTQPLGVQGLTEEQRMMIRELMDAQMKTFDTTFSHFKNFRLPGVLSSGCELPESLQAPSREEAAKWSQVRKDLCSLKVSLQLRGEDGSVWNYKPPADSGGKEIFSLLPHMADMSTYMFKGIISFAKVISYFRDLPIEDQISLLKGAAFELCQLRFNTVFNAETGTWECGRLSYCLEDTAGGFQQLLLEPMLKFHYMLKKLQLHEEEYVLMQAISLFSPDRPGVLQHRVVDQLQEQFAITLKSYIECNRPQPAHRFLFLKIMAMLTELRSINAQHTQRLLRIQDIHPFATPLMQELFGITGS
Sequence of human RAR-related Orphan Receptor beta (RORb), RORB (gene 6096) (Q92753 whole entry, looked up, the tested form may be a part): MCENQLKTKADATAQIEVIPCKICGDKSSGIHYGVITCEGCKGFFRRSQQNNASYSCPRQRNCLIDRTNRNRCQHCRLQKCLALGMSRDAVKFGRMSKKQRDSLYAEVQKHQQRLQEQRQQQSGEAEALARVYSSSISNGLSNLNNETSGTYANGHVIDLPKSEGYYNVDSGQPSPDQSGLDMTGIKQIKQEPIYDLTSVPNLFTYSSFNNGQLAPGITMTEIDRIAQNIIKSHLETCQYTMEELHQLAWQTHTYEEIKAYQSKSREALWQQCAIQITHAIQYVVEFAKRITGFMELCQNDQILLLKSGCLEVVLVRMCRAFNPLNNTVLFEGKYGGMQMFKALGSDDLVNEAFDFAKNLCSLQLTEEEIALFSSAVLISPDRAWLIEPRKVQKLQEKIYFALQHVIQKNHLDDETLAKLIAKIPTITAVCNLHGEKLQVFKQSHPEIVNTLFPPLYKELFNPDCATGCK
Sequence of human Retinoic Acid Receptor gamma (RARg), RARG (gene 5916) (P13631 whole entry, looked up, the tested form may be a part): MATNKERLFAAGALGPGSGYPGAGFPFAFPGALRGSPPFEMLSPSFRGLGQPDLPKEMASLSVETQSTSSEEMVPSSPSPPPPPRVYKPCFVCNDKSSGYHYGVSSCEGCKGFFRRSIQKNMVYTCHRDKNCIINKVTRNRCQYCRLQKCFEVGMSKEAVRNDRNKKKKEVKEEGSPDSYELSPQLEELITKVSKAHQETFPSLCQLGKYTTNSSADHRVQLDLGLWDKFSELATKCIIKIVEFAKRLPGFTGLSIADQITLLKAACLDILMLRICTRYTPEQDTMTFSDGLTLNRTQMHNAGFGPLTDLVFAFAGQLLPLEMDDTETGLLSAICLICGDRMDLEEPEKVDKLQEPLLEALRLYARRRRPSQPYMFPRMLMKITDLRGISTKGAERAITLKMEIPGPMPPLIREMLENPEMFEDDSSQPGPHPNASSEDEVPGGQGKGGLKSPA
Sequence of Retinoic acid receptor alpha (Homo sapiens) (P10276 whole entry, looked up, the tested form may be a part): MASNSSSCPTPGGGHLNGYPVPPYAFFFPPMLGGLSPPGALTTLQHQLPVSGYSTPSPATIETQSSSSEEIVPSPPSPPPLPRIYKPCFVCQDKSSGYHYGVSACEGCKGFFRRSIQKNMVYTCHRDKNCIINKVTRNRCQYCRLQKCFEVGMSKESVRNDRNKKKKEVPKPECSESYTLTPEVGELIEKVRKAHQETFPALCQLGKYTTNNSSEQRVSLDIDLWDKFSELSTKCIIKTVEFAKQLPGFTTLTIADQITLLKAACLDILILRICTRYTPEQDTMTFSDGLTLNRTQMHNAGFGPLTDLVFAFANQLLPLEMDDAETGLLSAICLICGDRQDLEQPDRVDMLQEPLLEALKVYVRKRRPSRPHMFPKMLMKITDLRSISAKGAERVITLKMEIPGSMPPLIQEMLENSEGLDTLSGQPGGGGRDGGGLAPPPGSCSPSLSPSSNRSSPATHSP

Take `Clc1cccc(Cl)c1`: the outcome in [1], in experiment [2], in experiment [3], in experiment [4], in [5] and in [6] was inactive. Also, the outcome in [7], in experiment [8], in experiment [9], in experiment [10], in experiment [11] and in experiment [12] was inactive.

By AC50 is commonly meant the concentration giving half of the maximal activity seen. `CNC(=O)N(C)c1nc2ccccc2s1`: the result in experiment [1], in experiment [2], in experiment [3], in [5], in experiment [13] and in [10] was inactive. Besides, the compound was called inactive in experiment [14] and in [16]. Also, the values for the AC50 in experiment [4] and in experiment [15] were 14.5 µM (active) and 52.8 µM (active), respectively.

Consider `Nc1ccc(N)cc1`, for which the outcome in experiment [1], in [2], in experiment [3], in experiment [5], in [6] and in experiment [7] was inactive. Moreover, the result in experiment [8], in [9], in [13], in experiment [11], in experiment [17] and in [12] was inactive. The compound was called inactive in [14], in experiment [18] and in [16]. In [4], the AC50 is 11.5 µM (active) and 12.4 µM (active).

Turning to `CC(F)(F)CC(F)(F)F`, the outcome in experiment [1], in experiment [2], in experiment [3], in experiment [4], in experiment [5] and in [19] was inactive. Moreover, the compound was called inactive in experiment [10], in experiment [14], in experiment [15] and in experiment [18].

With `CCCSP(=S)(OCC)Oc1ccc(Cl)cc1Cl` (stereo not given), the call in experiment [1], in experiment [2], in experiment [3], in experiment [5], in experiment [13] and in [10] was inactive. Also, in [16], the outcome was inactive. Further, the AC50 is 13.3 µM (active) in [4], 24.3 µM (active) in [14] and 2.51 µM (active) in [15].

As to `CNC(=O)CSP(=O)(OC)OC`, the compound was classed as inactive in experiment [1], in experiment [2], in experiment [3], in [4], in experiment [5] and in experiment [13]. Further, the call in experiment [10] and in [14] was inactive.

Turning to `CCOP(=S)(OCC)Oc1ccc(Cl)cc1Cl`, the compound was called inactive in experiment [1], in experiment [2], in experiment [3], in [5], in [19] and in experiment [10]. The outcome in experiment [14] and in [16] was inactive. For the same compound, the AC50 was 43.7 µM (active) in [4] and 3.85 µM (active) in experiment [15].

Consider `O=NN1CCCCCC1`, for which the compound was classed as inactive in [1], in experiment [2], in experiment [3], in [4], in experiment [5] and in experiment [19]. Moreover, the call in experiment [14] and in experiment [15] was inactive.

Take `COc1nn(C(=O)NS(=O)(=O)c2ccccc2OC(F)(F)F)c(=O)n1C`: the compound was classed as inactive in experiment [1], in [2], in experiment [3], in [4], in experiment [5] and in experiment [10]. For the same compound, the outcome in experiment [14] and in experiment [15] was inactive.

As to `O=S(=O)(Oc1ccc(Cl)cc1)c1ccc(Cl)cc1`, the outcome in [1], in experiment [2], in experiment [3], in experiment [5], in experiment [10] and in experiment [16] was inactive. In addition, the AC50 in [4] was 23.1 µM (active); in experiment [14], 27.5 µM (active).
